# Results reported in PubChem BioAssay (EPA / NIEHS).
# Records with an inconclusive call do not appear. Activity calls are given as the source filed them. The calls were made as follows: active = hit-call score of the fitted dose curve at least 0.9, where 1 is the maximum; inconclusive = response in the unintended direction; inactive = score below 0.9.
# Tests used:
# [1] = target: rat Thyrotropin Releasing Hormone Receptor (TRH), Trhr (gene 25570) (UniProt Q01717); experiment: NVS_GPCR_rTRH: NovaScreen (NVS) G Protein-Coupled Receptor Assay for rat Thyrotropin Releasing Hormone Receptor (TRH) (AID 2283329);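 also: hit means lower bound tracer signal versus DMSO baseline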
# Sequence of rat Thyrotropin Releasing Hormone Receptor (TRH), Trhr (gene 25570) (Q01717 whole entry, looked up): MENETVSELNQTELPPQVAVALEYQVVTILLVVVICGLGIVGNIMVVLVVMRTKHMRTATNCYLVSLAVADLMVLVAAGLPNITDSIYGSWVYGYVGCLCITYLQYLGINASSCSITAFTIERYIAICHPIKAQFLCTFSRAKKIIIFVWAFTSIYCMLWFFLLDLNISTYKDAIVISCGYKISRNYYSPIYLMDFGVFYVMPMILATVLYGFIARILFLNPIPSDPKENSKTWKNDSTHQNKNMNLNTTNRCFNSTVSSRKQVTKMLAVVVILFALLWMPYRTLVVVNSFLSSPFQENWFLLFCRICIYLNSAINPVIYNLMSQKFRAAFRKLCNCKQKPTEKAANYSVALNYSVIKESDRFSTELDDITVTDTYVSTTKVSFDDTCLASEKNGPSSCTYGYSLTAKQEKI
# Method in brief: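 Rat forebrain membrane prep, radioligand displacement, filter scintillation readout at 4 h. Single conc 25 uM, duplicate; actives retested as concentration series. DMSO = negative control/baseline.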
# [2] = target: Estrogen receptor beta (Homo sapiens) (UniProt Q92731); experiment: OT_ER_ERbERb_0480: Odyssey Thera (OT) 8-hour HEK293T Protein-Complementation Assay for Estrogen Receptor-beta/-beta Homodimer (AID 2283357);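 also: active means signal gain over DMSO baseline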
# Sequence of Estrogen receptor beta (Homo sapiens) (Q92731 whole entry, looked up, the tested form may be a part): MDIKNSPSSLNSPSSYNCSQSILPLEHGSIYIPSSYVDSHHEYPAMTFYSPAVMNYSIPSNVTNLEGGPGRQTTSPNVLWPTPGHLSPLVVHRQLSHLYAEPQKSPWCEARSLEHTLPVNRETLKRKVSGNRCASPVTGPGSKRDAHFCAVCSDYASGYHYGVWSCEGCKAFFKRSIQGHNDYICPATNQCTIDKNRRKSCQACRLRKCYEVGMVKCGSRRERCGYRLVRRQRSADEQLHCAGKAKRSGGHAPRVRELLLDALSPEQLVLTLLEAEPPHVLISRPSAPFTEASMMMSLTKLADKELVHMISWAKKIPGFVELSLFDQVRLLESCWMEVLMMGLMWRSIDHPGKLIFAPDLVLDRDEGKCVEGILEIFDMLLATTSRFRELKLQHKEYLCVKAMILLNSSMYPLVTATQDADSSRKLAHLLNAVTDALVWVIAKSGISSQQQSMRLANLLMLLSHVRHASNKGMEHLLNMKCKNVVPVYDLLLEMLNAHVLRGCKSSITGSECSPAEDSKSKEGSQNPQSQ
# Method in brief: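 Fluorescence intensity, nuclear for agonists and nuclear plus cytoplasmic for antagonists, was quantified by laser scanning cytometry versus vehicle after 8 h treatment. The cells were HEK293T stably carrying ER beta LBD fragment-complementation partners.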
# [3] = target: Androgen Receptor/SRC-1 Co-activator, AR (gene 367) (UniProt P10275); experiment: OT_AR_ARSRC1_0960: Odyssey Thera (OT) 16-hour HEK293T Protein-Complementation Assay for Androgen Receptor/SRC-1 Co-activator (AID 2283353);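 also: actives raise the signal above DMSO so potency reflects increased AR and SRC-1 complex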
# Sequence of Androgen Receptor/SRC-1 Co-activator, AR (gene 367) (P10275 whole entry, looked up, the tested form may be a part): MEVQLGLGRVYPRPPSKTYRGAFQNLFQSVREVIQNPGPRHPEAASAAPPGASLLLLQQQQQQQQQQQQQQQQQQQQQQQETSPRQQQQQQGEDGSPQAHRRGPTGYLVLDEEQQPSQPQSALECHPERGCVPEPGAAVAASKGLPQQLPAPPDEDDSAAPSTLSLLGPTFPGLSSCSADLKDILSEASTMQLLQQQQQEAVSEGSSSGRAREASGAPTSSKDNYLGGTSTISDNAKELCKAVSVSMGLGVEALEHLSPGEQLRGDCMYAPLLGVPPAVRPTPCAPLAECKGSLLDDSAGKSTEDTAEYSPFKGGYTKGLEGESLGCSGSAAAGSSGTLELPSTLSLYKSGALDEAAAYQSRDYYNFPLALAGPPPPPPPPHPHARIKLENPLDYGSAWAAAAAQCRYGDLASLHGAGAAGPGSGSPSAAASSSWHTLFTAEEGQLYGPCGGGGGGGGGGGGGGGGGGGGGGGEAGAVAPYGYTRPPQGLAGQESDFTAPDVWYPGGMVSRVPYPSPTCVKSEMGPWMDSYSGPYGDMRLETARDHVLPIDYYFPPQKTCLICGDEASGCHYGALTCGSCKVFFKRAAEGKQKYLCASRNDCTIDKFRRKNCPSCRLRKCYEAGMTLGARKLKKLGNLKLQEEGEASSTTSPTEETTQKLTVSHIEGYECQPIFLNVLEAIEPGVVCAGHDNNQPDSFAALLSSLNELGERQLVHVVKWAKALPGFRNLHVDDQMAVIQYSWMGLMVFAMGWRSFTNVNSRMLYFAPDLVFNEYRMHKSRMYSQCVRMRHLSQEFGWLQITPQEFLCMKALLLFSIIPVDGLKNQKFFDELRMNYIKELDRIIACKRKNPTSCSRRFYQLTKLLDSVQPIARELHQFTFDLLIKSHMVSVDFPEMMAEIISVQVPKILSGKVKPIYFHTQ
# Method in brief: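 HEK293T cells stably expressing AR and SRC-1 fused to Venus YFP fragments, imaged 16 h after dosing. Nuclear/cytoplasmic fluorescence ratio at 488 nm from at least 400 cells per image; gain of signal relative to DMSO.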
# [4] = target: Androgen Receptor/SRC-1 Co-activator, AR (gene 367) (UniProt P10275); experiment: OT_AR_ARSRC1_0480: Odyssey Thera (OT) 8-hour HEK293T Protein-Complementation Assay for Androgen Receptor/SRC-1 Co-activator (AID 2283354);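 also: hits raise the complementation signal above DMSO so AC50 marks enhancers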
# Method in brief: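 HEK293T cells stably expressing AR and SRC-1 fused to Venus YFP fragments, imaged 8 h after dosing. Complementation fluorescence scored as nuclear/cytoplasmic ratio at 488 nm in at least 400 cells per image; gain fitted versus DMSO.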
# [5] = target: Retinoic acid receptor alpha (Homo sapiens) (UniProt P10276); experiment: NVS_NR_hRAR_Antagonist: NovaScreen (NVS) Nuclear Receptor Binding Assay for human Retinoic Acid Alpha Receptor Antagonism (RAR) (AID 2283358)
# Sequence of Retinoic acid receptor alpha (Homo sapiens) (P10276 whole entry, looked up): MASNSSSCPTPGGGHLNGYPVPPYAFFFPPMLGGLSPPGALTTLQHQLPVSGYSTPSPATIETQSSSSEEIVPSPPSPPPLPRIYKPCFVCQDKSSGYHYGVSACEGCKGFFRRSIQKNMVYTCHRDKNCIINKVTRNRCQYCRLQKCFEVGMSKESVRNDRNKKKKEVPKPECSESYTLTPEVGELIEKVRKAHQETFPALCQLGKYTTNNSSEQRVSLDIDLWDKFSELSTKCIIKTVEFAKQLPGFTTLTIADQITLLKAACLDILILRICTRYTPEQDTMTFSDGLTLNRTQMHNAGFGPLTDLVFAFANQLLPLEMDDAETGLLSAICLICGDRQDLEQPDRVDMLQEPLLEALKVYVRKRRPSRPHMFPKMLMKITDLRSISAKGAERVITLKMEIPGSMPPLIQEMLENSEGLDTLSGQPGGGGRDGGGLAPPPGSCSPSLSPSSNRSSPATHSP
# Method in brief: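 Cell-free TR-FRET binding assay with extracted human RARalpha in antagonist mode, read 2 h after dosing. Loss of signal was fitted relative to DMSO; the primary screen used 25 uM in duplicate, with concentration series on follow-up.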
# [6] = target: Glucocorticoid receptor (Homo sapiens) (UniProt P04150); experiment: NVS_NR_hGR: NovaScreen (NVS) Nuclear Receptor Binding Assay for human Glucocorticoid Receptor (GR) (AID 2283363);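 as to AC50: activity is loss of specific radioligand binding signal relative to DMSO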
# Sequence of Glucocorticoid receptor (Homo sapiens) (P04150 whole entry, looked up): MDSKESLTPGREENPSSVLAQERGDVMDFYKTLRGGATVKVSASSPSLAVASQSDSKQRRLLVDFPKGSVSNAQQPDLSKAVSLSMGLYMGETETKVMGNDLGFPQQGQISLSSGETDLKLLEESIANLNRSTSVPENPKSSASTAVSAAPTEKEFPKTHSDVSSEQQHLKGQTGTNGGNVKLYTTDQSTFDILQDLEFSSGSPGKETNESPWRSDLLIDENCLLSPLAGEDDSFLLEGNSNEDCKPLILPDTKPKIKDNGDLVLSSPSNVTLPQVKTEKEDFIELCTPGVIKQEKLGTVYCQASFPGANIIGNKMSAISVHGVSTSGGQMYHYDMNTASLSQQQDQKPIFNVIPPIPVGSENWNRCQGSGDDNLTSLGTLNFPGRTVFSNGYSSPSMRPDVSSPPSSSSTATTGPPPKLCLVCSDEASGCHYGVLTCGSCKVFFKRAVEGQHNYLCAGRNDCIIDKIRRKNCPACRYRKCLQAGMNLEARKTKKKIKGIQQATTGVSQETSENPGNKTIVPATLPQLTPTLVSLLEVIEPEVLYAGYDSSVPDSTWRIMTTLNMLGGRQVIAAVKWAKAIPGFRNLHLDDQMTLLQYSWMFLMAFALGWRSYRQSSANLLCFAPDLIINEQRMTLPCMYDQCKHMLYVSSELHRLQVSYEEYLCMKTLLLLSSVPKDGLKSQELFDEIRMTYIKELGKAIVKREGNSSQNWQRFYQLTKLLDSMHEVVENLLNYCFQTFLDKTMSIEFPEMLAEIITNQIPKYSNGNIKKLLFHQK
# Method in brief: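 Cell-free radioligand displacement assay on extracted human GR, read 16 h after dosing by filter-based scintillation counting. Screened in duplicate at 25 uM, then concentration series for actives; loss of signal versus DMSO baseline.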
# [7] = target: rat Peripheral-type Benzodiazepine Receptor (PBR), Tspo (gene 24230) (UniProt P16257); experiment: NVS_MP_rPBR: NovaScreen (NVS) Membrane Protein Assay for rat Peripheral-type Benzodiazepine Receptor (PBR) (AID 2283335)
# Sequence of rat Peripheral-type Benzodiazepine Receptor (PBR), Tspo (gene 24230) (P16257 whole entry, looked up): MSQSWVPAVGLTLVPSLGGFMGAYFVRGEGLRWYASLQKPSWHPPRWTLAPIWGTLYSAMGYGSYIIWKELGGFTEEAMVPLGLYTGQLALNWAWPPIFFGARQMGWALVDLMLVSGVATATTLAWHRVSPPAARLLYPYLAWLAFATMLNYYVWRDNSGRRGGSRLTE
# Method in brief: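 Rat kidney membranes; radioligand binding with displacement, filter-based scintillation counting, 1 h incubation. Primary screen in duplicate at 25 uM, actives followed in concentration series; loss of binding vs DMSO.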
# [8] = target: Estrogen receptor (Homo sapiens) (UniProt P03372); experiment: NVS_NR_hER: NovaScreen (NVS) Nuclear Receptor Binding Assay for human Estrogen Receptor (ER) (AID 2283348)
# Sequence of Estrogen receptor (Homo sapiens) (P03372 whole entry, looked up, the tested form may be a part): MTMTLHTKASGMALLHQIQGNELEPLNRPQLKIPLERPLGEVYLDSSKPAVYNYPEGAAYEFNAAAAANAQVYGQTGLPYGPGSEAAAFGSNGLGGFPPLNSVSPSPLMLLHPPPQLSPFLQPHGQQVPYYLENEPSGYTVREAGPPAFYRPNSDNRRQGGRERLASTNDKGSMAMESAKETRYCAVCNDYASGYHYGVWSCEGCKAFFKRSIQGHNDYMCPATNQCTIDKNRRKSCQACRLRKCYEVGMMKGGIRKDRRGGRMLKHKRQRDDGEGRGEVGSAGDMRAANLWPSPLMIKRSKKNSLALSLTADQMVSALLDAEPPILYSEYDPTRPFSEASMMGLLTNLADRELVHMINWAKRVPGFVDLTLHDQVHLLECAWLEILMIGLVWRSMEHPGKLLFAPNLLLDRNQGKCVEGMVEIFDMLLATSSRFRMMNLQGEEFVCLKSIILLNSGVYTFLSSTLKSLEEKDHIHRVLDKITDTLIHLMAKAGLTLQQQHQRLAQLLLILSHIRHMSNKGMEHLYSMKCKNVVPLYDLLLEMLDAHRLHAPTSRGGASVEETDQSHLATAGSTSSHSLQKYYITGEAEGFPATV
# Method in brief: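 Radioligand competitive displacement binding to estrogen receptor from MCF7 extract, cell-free; 18 h after dosing, scintillation read-out. Primary screen in duplicate at 25 uM; actives followed up in concentration series; loss of signal vs DMSO.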
# [9] = target: Estrogen receptor (Homo sapiens) (UniProt P03372); experiment: OT_ER_ERaERa_1440: Odyssey Thera (OT) 24-hour HEK293T Protein-Complementation Assay for Estrogen Receptor-alpha/-alpha Homodimer (AID 2283349);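 also: hits raise fluorescence above DMSO for agonists and antagonists alike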
# Method in brief: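 HEK293T cells stably expressing the human ER alpha ligand-binding domain (aa 310-547) as a homodimer PCA were dosed for 24 hours. Fluorescence intensity was read by laser scanning cytometry, and gain of signal was fitted relative to DMSO vehicle.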
# [10] = target: Estrogen receptor (Homo sapiens) (UniProt P03372); experiment: OT_ER_ERaERa_0480: Odyssey Thera (OT) 8-hour HEK293T Protein-Complementation Assay for Estrogen Receptor-alpha/-alpha Homodimer (AID 2283351);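 also: rise in fluorescence from reassembled reporter fragments on ERα LBD homodimer in nucleus or whole cell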
# Method in brief: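 The readout is complementation of fragments fused to the human ER alpha ligand-binding domain (aa 310-547), stably expressed in HEK293T cells. After 8 h of exposure, the increase in nuclear/cytoplasmic fluorescence was measured by laser scanning cytometry and fitted relative to DMSO.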
# [11] = target: bovine Estrogen Receptor (ER), ESR1 (gene 407238) (UniProt P49884); experiment: NVS_NR_bER: NovaScreen (NVS) Nuclear Receptor Binding Assay for bovine Estrogen Receptor (ER) (AID 2283345);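 also: actives lower the bound radioligand count which means they displace the ER ligand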
# Sequence of bovine Estrogen Receptor (ER), ESR1 (gene 407238) (P49884 whole entry, looked up): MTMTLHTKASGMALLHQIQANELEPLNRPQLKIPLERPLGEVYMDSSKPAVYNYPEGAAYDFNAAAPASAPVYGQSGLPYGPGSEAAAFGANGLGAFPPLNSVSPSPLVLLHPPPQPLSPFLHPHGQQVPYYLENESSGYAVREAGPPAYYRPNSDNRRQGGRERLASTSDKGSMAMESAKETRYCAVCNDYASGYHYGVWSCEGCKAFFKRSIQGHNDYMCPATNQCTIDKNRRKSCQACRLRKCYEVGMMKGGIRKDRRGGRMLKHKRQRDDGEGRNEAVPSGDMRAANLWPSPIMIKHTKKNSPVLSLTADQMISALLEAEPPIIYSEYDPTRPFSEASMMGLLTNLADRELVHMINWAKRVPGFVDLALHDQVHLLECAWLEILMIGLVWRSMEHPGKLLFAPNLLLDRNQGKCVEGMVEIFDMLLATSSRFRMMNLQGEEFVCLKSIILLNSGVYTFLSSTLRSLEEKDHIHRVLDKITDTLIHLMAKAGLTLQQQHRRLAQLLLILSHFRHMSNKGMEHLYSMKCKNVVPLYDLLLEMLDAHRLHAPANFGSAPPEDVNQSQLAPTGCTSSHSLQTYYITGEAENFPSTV
# Method in brief: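 Scintillation counting of displaced radioligand gave the readout; bovine uterine membrane extract supplied the receptor. Measured 18 h post-dose, normalized to DMSO baseline. Single 25 uM duplicate screen preceded concentration-response follow-up.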
# [12] = target: T1, Estrogen receptor (Homo sapiens) + Estrogen receptor beta (Homo sapiens) (UniProt P03372+Q92731); experiment: OT_ER_ERaERb_0480: Odyssey Thera (OT) 8-hour HEK293T Protein-Complementation Assay for Estrogen Receptor-alpha/-beta Heterodimer (AID 2283352)
# T1 sequence (P03372 whole entry, looked up, the tested form may be a part): as the sequence (P03372 whole entry, looked up, the tested form may be a part) above
# T1 sequence (Q92731 whole entry, looked up, the tested form may be a part): as the sequence (Q92731 whole entry, looked up, the tested form may be a part) above
# Method in brief: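 Fluorescence increase from reconstituted reporter fragments, quantified by laser scanning cytometer, reflects ER-alpha/ER-beta heterodimer formation in human HEK293T cells. Exposure 8 h; positive-direction fitting against DMSO vehicle.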
# [13] = target: T1, Estrogen receptor (Homo sapiens) + Estrogen receptor beta (Homo sapiens); experiment: OT_ER_ERaERb_1440: Odyssey Thera (OT) 24-hour HEK293T Protein-Complementation Assay for Estrogen Receptor-alpha/-beta Homodimer (AID 2283356);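 also: heteromer of ER alpha and ER beta binding domains; hits raise reporter fluorescence and both agonists and antagonists give an increase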
# Method in brief: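 Fragment complementation between ER alpha (310-547) and ER beta (263-489) ligand-binding domains in HEK293T cells; signal read 24 h post-dosing by laser scanning cytometer. Gain of fluorescence relative to DMSO fitted.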
# [14] = NVS_IC_rCaBTZCHL: NovaScreen (NVS) Ion Channel Assay for Calcium Channel, Type L, Benzothiazepine Site (CaBTZCHL) (AID 2283337)
# Method in brief: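 Radioligand displacement at the benzothiazepine site using rat cortical membranes; bound label measured by filtration and scintillation counting 1.5 h after dosing. Single-point 25 uM in duplicate, then concentration series; DMSO baseline.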
# [15] = target: human Androgen Receptor (AR), AR (gene 367) (UniProt P10275); experiment: NVS_NR_hAR: NovaScreen (NVS) Nuclear Receptor Binding Assay for human Androgen Receptor (AR) (AID 2283332)
# Sequence of human Androgen Receptor (AR), AR (gene 367) (P10275 whole entry, looked up): as the sequence (P10275 whole entry, looked up, the tested form may be a part) above
# Method in brief: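 LnCAP cell-free extract; radioligand displacement read by scintillation counting after 20 h. Primary screen single concentration 25 uM in duplicate, actives then run as concentration series; loss-of-signal fitted relative to DMSO baseline.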
# [16] = target: rat Mineralocorticoid Receptor (MR), Nr3c2 (gene 25672) (UniProt P22199); experiment: NVS_NR_rMR: NovaScreen (NVS) Nuclear Receptor Binding Assay for rat Mineralocorticoid Receptor (MR) (AID 2283355)
# Method in brief: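 Cell-free radioligand binding to mineralocorticoid receptor from adrenalectomized rat brain supernatant, scintillation counting after 24 h. Primary screen in duplicate at 25 uM; actives retested in concentration series. Loss of specific binding versus DMSO.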
# [17] = target: PGR (gene 5241) (UniProt P06401); experiment: NVS_NR_hPR: NovaScreen (NVS) Nuclear Receptor Binding Assay for human Progestron Receptor (PR) (AID 2283360);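 also: active means loss of bound radioligand signal versus DMSO baseline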
# Method in brief: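 T47D lysate; tritiated or iodinated radioligand; scintillation count at 18 h. DMSO = negative control/baseline. Primary: 25 uM, duplicate. Secondary: concentration series for actives.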
smiles,measurement,setting,value
COS(=O)(=O)O,outcome,[1],inactive
same,outcome,[2],inactive
CCCCCCCCC=CCCCCCCCC1=NCCN1CCO,outcome,[1],inactive
same,AC50,[3],15.7 µM (active)
same,AC50,[4],23.3 µM (active)
same,outcome,[2],inactive
same,AC50,[5],25 µM (active)
same,AC50,[6],5.02 µM (active)
CS(=O)(=O)OCCCCOS(C)(=O)=O,outcome,[7],inactive
same,AC50,[8],0.875 µM (active)
same,outcome,[9],inactive
same,outcome,[10],inactive
CCCCCCCCSCCO,outcome,[1],inactive
same,outcome,[3],inactive
same,outcome,[4],inactive
O=C1OC(=O)c2c(Cl)c(Cl)c(Cl)c(Cl)c21,outcome,[1],inactive
CCCCCCCCCCCC(=O)OCC(O)CO (configuration not stated),outcome,[1],inactive
same,outcome,[11],inactive
same,outcome,[8],inactive
same,outcome,[9],inactive
same,outcome,[10],inactive
same,outcome,[12],inactive
same,outcome,[13],inactive
same,outcome,[2],inactive
CC(=O)O[C@H]1C[C@@H]2CC[C@@]1(C)C2(C)C,outcome,[1],inactive
same,outcome,[3],inactive
same,outcome,[2],inactive
CCC(=O)O[C@@H]1C[C@H]2CC[C@]1(C)C2(C)C,outcome,[1],inactive
same,outcome,[2],inactive
same,outcome,[6],inactive
O=C1OC[C@H](Cc2cccc(O)c2)[C@H]1Cc1cccc(O)c1,AC50,[7],5.43 µM (active)
CCNCCO,outcome,[1],inactive
C1=CC2C3C=CC(C3)C2C1 (configuration not stated),outcome,[1],inactive
C=C[Si]1(C)O[Si](C)(C=C)O[Si](C)(C=C)O[Si](C)(C=C)O1 (configuration not stated),outcome,[1],inactive
same,AC50,[2],23.8 µM (active)
C=CC(C)(O)CCC=C(C)C (configuration not stated),outcome,[1],inactive
same,outcome,[2],inactive
O=CCc1ccccc1,outcome,[1],inactive
CCCCCCCCCCCCCCCC(=O)OC/C=C(C)/C=C/C=C(C)/C=C/C1=C(C)CCCC1(C)C,outcome,[7],inactive
c1ccc(Oc2ccccc2)cc1,outcome,[1],inactive
same,outcome,[7],inactive
same,outcome,[14],inactive
same,outcome,[2],inactive
Oc1c(Cl)cc(Cl)c(Cl)c1Cc1c(O)c(Cl)cc(Cl)c1Cl,AC50,[15],24 µM (active)
same,outcome,[16],inactive
same,outcome,[17],inactive
same,AC50,[6],4.34 µM (active)
